High-throughput results deposited in PubChem by several laboratories.
SENP8 block-1 = human SENP8 protease inhibitors, primary screen, biochemical, fluorescence, Nedd8 protein substrate, uHTS. Sentrin-specific protease 8 (Homo sapiens), Q96LD8. recombinant SENP8. inhibition, % at 20 µM. hit rate 0.64% among 360,000. AID 602440, 2012; in the data active means inhibition mostly above about 40%, no sharp cut-off; inactive means mostly below about 27%
SENP6 block = SENP6 protease inhibitors, primary screen, biochemical, luminescence, uHTS. Sentrin-specific protease 6 (Homo sapiens), Q9GZR1. Recombinant SENP6 catalytic domain, aminoluciferin luminescence. inhibition, % at 10 µM. hit rate 1.8% among 330,000;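 active means inhibition above about 50% at the single tested dose, limit read from the data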;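 further: plate controls were DMSO wells with enzyme for no effect and DMSO wells lacking enzyme for full effect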
Target sequence (Q9GZR1 628-1112 limits assumed): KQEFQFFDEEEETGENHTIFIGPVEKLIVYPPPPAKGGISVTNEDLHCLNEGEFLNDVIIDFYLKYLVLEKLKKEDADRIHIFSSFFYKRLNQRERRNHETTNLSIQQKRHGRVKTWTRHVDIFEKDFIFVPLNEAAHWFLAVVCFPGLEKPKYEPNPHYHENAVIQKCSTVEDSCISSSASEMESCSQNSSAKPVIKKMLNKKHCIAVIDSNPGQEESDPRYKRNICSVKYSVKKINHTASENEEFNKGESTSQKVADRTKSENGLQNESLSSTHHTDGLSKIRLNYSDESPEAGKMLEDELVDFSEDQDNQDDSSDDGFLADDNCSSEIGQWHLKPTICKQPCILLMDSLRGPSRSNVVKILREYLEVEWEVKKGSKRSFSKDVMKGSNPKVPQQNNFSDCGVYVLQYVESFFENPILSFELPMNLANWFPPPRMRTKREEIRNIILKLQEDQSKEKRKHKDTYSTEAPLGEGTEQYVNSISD
LGR2 inh = inhibitors of bursicon-induced LGR2 CRE-luciferase signal, primary screen, cell-based, HEK293, CRE-luciferase reporter, bursicon stimulation | Drosophila bursicon receptor LGR2 (rickets) | bursicon-stimulated, 4 h | inhibition, % at 9.99 µM | hit rate 0.35% among 380,000 | AID 720647, 2013;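 active means drop in luminescence signal, shown as inhibition above about 50% in the replicate tests, limit read from the data, passing the limit was not always enough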;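 further: agonist challenge used bursicon conditioned medium at about half maximal strength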
SENP7 block = SENP7 protease inhibitors, primary screen, biochemical, luminescence, uHTS | Sentrin-specific protease 7 (Homo sapiens), Q9BQF6 | recombinant SENP7, Z-RLRGG-aminoluciferin luminescence, 40 min | inhibition, % at 5 µM | hit rate 1.5% among 330,000 | AID 434973, 2010;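 active means inhibition above about 50% at the single test dose, limit read from the data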;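 further: plate controls were DMSO with enzyme for no effect and no enzyme buffer wells for full effect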
HSP90 refold inh = HSP90 inhibitors, primary screen, cell lysate, luminescence. AID 1789, 2009. Rabbit reticulocyte lysate, luciferase refolding luminescence, 3 h. Heat shock protein HSP 90 (rabbit reticulocyte lysate; luciferase refolding). inhibition, % at 5.6 µM. hit rate 0.91% among 290,000;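 active means inhibition above the screen-wide mean plus 3 SD, computed separately per campaign, cut at about 16% in these data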;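 further: 0% = DMSO wells and 100% = 60 µM geldanamycin wells; inhibitors lower the luminescence because luciferase stays unfolded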
SENP8 block-2 = SENP8 protease inhibitors, primary screen, biochemical, luminescence; Sentrin-specific protease 8 (Homo sapiens), Q96LD8; purified SENP8, Z-RLRGG-aminoluciferin cleavage; inhibition, % at 10 µM; hit rate 1.2% among 330,000; AID 2540, 2010; in the data active means inhibition above about 50%
SENP8 confirm = SENP8 protease inhibitors, retest, confirmation, biochemical, luminescence, single concentration. inhibition, % at 12.5 µM. Recombinant SENP8, Z-RLRGG-aminoluciferin luminescence, 60 min. shares compounds with SENP7 block. hit rate 40% among 6,200;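 active means mean inhibition across replicates above about 50%, limit read from the data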
SENP6 conf = SENP6 protease inhibitors, confirmation, biochemical, luminescence, single concentration; shares compounds with SENP7 block; recombinant SENP6, Z-RLRGG-aminoluciferin luminescence; inhibition, % at 12.5 µM; hit rate 58% among 6,200; AID 488915, 2010
SENP7 confirm = SENP7 protease inhibitors, retest, confirmation, biochemical, luminescence, single concentration. shares compounds with SENP7 block. recombinant SENP7, Z-RLRGG-aminoluciferin luminescence, 40 min. inhibition, % at 12.5 µM. hit rate 69% among 6,200. AID 488917, 2010
Casp3 SENP sel = caspase-3 protease inhibitors, confirmation, selectivity assay for SENP inhibitor project, biochemical, single concentration; purified caspase-3, Z-DEVD-aminoluciferin luminescence, 60 min; hit rate 60% among 6,200; inhibition, % at 12.5 µM; shares compounds with SENP7 block;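 active means mean inhibition above about 50%, limit read from the data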;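 further: plate controls were enzyme with DMSO for no effect and wells without caspase-3 for full effect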
Luc interf = counter-screen for SENP inhibitors: luminescence interference; shares compounds with SENP7 block; AID 488919; inhibition, % at 12.5 µM; Pre-incubated SENP8/Z-RLRGG-aminoluciferin, luciferase luminescence interference; hit rate 39% among 6,200;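 active means mean inhibition above about 50% when retested at one dose, limit read from the data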;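 further: plate controls were DMSO wells with completed reaction for no effect and substrate without enzyme for full effect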
* = called active by the depositor; . = no result shown. An excerpt weighted towards active compounds, which were near 2.3% of everything screened.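 How the source made its calls, unless noted: active means mean inhibition above about 50% in the one-dose retest (limit read from the data); inactive means the rest.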

SMILES	SENP8 block-1	SENP6 block	LGR2 inh	SENP7 block	HSP90 refold inh	SENP8 block-2	SENP8 confirm	SENP6 conf	SENP7 confirm	Casp3 SENP sel	Luc interf
Cc1cc(-c2nc(-c3ccncc3)no2)ccc1[N+](=O)[O-]	12.9	59.5*	-36.7	60.7*	-0.8	54.5*	8.7	8.6	16.2	11.7	11.3
C[C@H]1CCCCO[C@@H](CN(C)S(=O)(=O)c2cccs2)[C@@H](C)CN([C@@H](C)CO)C(=O)c2cc(NC(=O)Nc3ccc4c(c3)OCO4)ccc2O1	.	.	-9.3	.	.	.	.	.	.	.	.
CC(=O)c1sc(NC(=O)c2ccco2)nc1-c1ccccc1	3.4	5.0	.	-11.1	-2.5	-15.0	.	.	.	.	.
O=C(CNc1cccc2ccccc12)N/N=C/C=C/c1ccco1	-85.7	82.3*	3.3	32.3	5.2	60.5*	1.4	5.5	13.2	4.4	2.7
COc1cccc(CNc2cnc3ccccc3c2)c1O	-303.8	59.8*	.	38.1	10.8	41.6	37.0	34.7	77.0*	34.5	61.2*
O=C(CSCc1cccc(Br)c1)N=Nc1c(O)[nH]c2ccccc12	14.1	8.2	.	6.4	1.0	0.0	.	.	.	.	.
CCCNC(=O)N[C@@H]1CC[C@H](CCn2cc(-c3cccc(F)c3)nn2)O[C@@H]1CO	.	.	-2.2	.	.	.	.	.	.	.	.
CCOc1ccc(Nc2nc(N)nc(CCl)n2)cc1	15.5	25.1	.	44.3	9.5	8.3	.	.	.	.	.
Cc1oc2ccc(OCc3ccc(Cl)cc3)cc2c1C(=O)O	12.6	77.8*	-6.1	-1.4	3.7	59.3*	78.8*	80.5*	92.8*	65.6*	60.5*
O=C(C[C@H]1C=C[C@H](NC(=O)C2CCOCC2)[C@@H](CO)O1)Nc1ccccc1	.	.	1.1	.	.	.	.	.	.	.	.
O=C(O)/C=C/c1cccc(NC(=O)c2ccc(Cl)cc2)c1	15.3	74.3*	-10.8	59.4*	-3.1	61.4*	66.3*	63.0*	88.5*	84.1*	71.0*
COC(=O)c1cccc(NC(=O)c2ccc(OC)c(Cl)c2)c1	11.9	-12.9	-84.0	7.5	-2.0	6.0	.	.	.	.	.
O=C(CC1Nc2ccccc2NC1=O)Nc1cc(Cl)cc(Cl)c1 (stereo not drawn)	-301.3	-9.1	-19.3	-1.4	6.8	-6.0	.	.	.	.	.
Cc1cccc(/C=C/c2nc3ccccc3c(=O)[nH]2)c1	-79.2	86.7*	.	97.4*	-2.2	74.9*	37.9	68.4*	38.6	78.9*	4.2
CSc1cccc(NC(=S)N2CCC(N(C)C(C)C)CC2)c1	11.8	-9.6	-9.8	-5.1	2.0	-3.5	.	.	.	.	.
C/C(=N\Nc1ccccc1C(=O)O)c1ccncc1	4.8	71.7*	-64.3	52.0*	-4.5	52.4*	64.6*	60.5*	87.9*	82.1*	68.5*
CC(C)(C)NCCCCOc1ccccc1F	5.5	5.5	-16.3	84.2*	-1.9	-3.9	16.2	0.5	-2.9	-1.3	-3.3
COc1cccc(-c2nnc(NC(=O)c3cccc(F)c3)o2)c1	15.0	60.5*	-9.6	32.8	.	55.7*	3.5	4.0	3.8	14.7	1.9
Cc1nn(C)cc1NC(=O)C[C@H]1CC[C@@H]2[C@@H](COc3ccc(NC(=O)NC(C)C)cc3C(=O)N2C)O1	.	.	15.3	.	.	.	.	.	.	.	.
